TbREL1 primary: TbREL1 inhibition, primary screen; P86926; TbREL1 RNA ligation, FRET fluorescence; inhibition, % at 9.66 µM; hit rate 0.49% among 89,000;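 active means inhibition above the mean inhibition across all screened compounds plus 3 SD, cut at about 11% in these data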
Target sequence (P86926 whole entry, looked up): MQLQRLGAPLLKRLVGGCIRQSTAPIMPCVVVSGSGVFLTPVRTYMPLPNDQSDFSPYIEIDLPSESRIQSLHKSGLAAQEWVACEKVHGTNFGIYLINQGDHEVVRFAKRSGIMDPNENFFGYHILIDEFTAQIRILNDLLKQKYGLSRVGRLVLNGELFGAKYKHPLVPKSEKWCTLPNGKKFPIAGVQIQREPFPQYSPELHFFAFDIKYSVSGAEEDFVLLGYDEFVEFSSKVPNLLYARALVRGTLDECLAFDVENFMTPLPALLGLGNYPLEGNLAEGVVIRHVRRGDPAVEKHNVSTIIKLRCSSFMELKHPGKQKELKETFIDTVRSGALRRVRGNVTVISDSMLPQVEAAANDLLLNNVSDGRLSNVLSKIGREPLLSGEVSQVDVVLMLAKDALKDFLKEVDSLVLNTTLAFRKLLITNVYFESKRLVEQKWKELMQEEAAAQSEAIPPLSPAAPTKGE
TbREL1 confirm: TbREL1 inhibition, confirmation; hit rate 37% among 390; shares compounds with TbREL1 primary; TbREL1 RNA ligation, FRET fluorescence; AID 1117282; inhibition, % at 9.66 µM;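 active means mean inhibition across replicates above a set limit taken from the earlier primary screen, cut at about 11% in these data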
Numbers stand for hits; 0 = inactive. The sample as a whole holds a higher share of hits than the screen did.

SMILES	TbREL1 primary	others
COC(=O)C1=C(C)N(Cc2ccc(C(F)(F)F)cc2)C(=NCc2ccccc2C(F)(F)F)NC1c1ccccc1C(F)(F)F (stereo unspecified)	17	TbREL1 confirm=23
O=C(CCn1nnc2ccccc21)N1CCN(c2cccc(C(F)(F)F)c2)CC1	0
COC(=O)c1cccc(-c2ccc(C(c3c(C)[nH][nH]c3=O)c3c(C)[nH][nH]c3=O)o2)c1	14.5	TbREL1 confirm=0
COc1ccc(N)cc1C#N	0
CCOc1ccc(S(=O)(=O)N(C)c2ccc(OCC(=O)Nc3ccc4[nH]c(=O)[nH]c4c3)cc2)cc1	11	TbREL1 confirm=0
Cc1cccc(N2CCN(C(=O)c3cc(S(=O)(=O)N(C)C)ccc3Cl)CC2)c1C	0
COc1ccc(C=NNC(=O)Cc2cc(=O)[nH][nH]2)c(OC)c1	0
Nc1ccc2nc(-c3ccc(N)c(Cl)c3)[nH]c2c1	13.2	TbREL1 confirm=0
O=C(NCc1ccccc1)O[C@@H]1CC[C@@]23CCCN2C(=O)CCC[C@H]3C1	0
CC1(C)Oc2ccc(C(=O)N3CCCC3)cc2NC1=O	0
CCOC(=O)C1(C)CCCN(C(=O)c2c(F)cccc2F)C1 (stereo unspecified)	0
Cc1ccc(S(=O)(=O)N2CCCC2C(=O)N2CCc3ccccc3C2)cc1 (stereo unspecified)	0
Cn1c(=O)c2[nH]c(SCC(=O)NCCc3ccc(F)cc3)nc2n(C)c1=O	0
O=C(Cn1cnc2c(OCc3ccccc3)ncnc21)NCCN1CCOCC1	0
O=C1N2CCc3ccccc3C2CS(=O)(=O)N1CCc1ccccc1 (stereo unspecified)	0
CCCCCCOC(=O)CCn1[nH]c(=O)c2ccccc2c1=O	0
C#CCOCCOCCOCCNc1nc(N2CCN(C(=O)[C@H]([C@@H](C)CC)n3cc([C@@H](N)Cc4ccc(O)cc4)nn3)CC2)nc(N2CCN(C(=O)[C@H]([C@@H](C)CC)n3cc([C@@H](N)Cc4ccc(O)cc4)nn3)CC2)n1	0
COC(=O)c1cc(NC(=O)C(C)c2ccc(CC(C)C)cc2)ccc1O (stereo unspecified)	0
O=C(NC(CC1=CCCCC1)c1ccccc1)C(F)(F)F (stereo unspecified)	0
CCN1CCN(CC(=O)Nc2cc(C(F)(F)F)ccc2OCCOC)CC1	15	TbREL1 confirm=0
CN(C)CCCN(C(=O)c1ccc(S(=O)(=O)N2CCCCC2)cc1)c1nc2cc3c(cc2s1)OCO3	0
COc1ccc(C(C(=O)N(C)C2CCCC2)N(Cc2ccc(F)cc2)C(=O)c2csc3ccc(Cl)cc23)cc1OC (stereo unspecified)	0
COc1ccc(/C=N/Nc2nc(-c3ccc(Cl)cc3)cc(C(F)(F)F)n2)cc1OC	0
O=C(/C=C/c1cccc([N+](=O)[O-])c1)Nc1cc(C(=O)O)cc(C(=O)O)c1	0
Oc1ccccc1C=NN1CCN(Cc2ccccc2)CC1	0
SMILES	TbREL1 primary	others
CC(=O)N1CCc2cc(S(=O)(=O)NC3CCN(C(=O)CCl)CC3)ccc21	0
CC(NCC(O)COc1ccc2ccccc2c1)c1ccccc1 (stereo unspecified)	13.8	TbREL1 confirm=14.5
CCCCC#CC(CC)NCc1ccc(OC)cc1OC (stereo unspecified)	0
COC(=O)C1=C(C)N(C)C(=NCc2ccccc2C(F)(F)F)NC1c1ccc(F)cc1 (stereo unspecified)	0
NC1=NS(=O)(=O)Nc2ccccc21	0
CCOC(=O)[C@]12CCC=C1N(CCC1=CCCCC1)C(=O)[C@H](CC(=O)N1CCCCC1)C2	0
COCCCNCCCCOc1c(Cl)cc(C)cc1Br	12	TbREL1 confirm=0
CC(=O)c1ccc(Nc2ccc(-c3ccccc3F)nn2)cc1	13	TbREL1 confirm=0
CC(=O)NC(c1cccs1)c1cc(F)c2cccnc2c1O (stereo unspecified)	0
COC(=O)C1=C(C)N(Cc2cccc(C(F)(F)F)c2)C(=NCc2cc(OC)c(OC)c(OC)c2)NC1c1ccccc1C(F)(F)F (stereo unspecified)	14	TbREL1 confirm=19
OCc1ccnc2c(O)cccc12	0
COC(=O)[C@]12C[C@H](CC(=O)N3CCCC3)C(=O)N(Cc3cccc4ccccc34)C1=C[C@H](C(C)(C)C)O[C@@H]2C	0
COc1ccccc1NS(=O)(=O)c1cccc(C(=O)NCc2ccccn2)c1	0
CS(=O)(=O)N1c2ccccc2C[C@H]1Cc1cc2ccccc2o1	12.2	TbREL1 confirm=0
COc1ccc(NC(=O)CSc2nc(C)c3c(c2C#N)CCCC3)cc1	0
COc1ccccc1NS(=O)(=O)c1cccc(C(=O)NNC(=O)c2ccc(NC(C)=O)cc2)c1	16	TbREL1 confirm=0
COc1cc(Br)cc2cc(C(=O)N3CCN(c4ccccn4)CC3)c(=O)oc12	0
O=C(CN1CCN(Cc2ccccc2)CC1)Nc1ccc(-n2cnnn2)cc1	0
O=C(c1ccc(-c2ccc([N+](=O)[O-])cc2)o1)N1CCCCCCC1	0
CC1=NN(c2ccccc2)C(=O)/C1=C\c1cc(C)n(C)c1C	0
COc1ccc2c3c([nH]c2c1)C1=NCC[C@]12c1ccccc1N=CN2CC3	0
O=C(O[C@H]1CC[C@@]23CCCN2C(=O)CCC[C@H]3C1)N1CCOCC1	14	TbREL1 confirm=0
Cc1cccc(CN(C)CCc2ccccn2)c1	0
O=C(CCCN1C(=O)/C(=C\c2ccccc2)SC1=S)Nc1ccc(O)cc1	0
CCCCN1CCCOc2cc(Br)ccc2S1(=O)=O	0
SMILES	TbREL1 primary	others
O=S1(=O)c2ccc(N3CCCC3)cc2Oc2ccccc2CN1Cc1cn(Cc2cccc(F)c2)nn1	0
CCOc1ccc2nc(N(CCCN(C)C)C(=O)c3ccc(S(=O)(=O)N4CCCC4)cc3)sc2c1	0
Clc1ccc(CN=C(Nc2ccccc2)NC2CCCCC2)cc1	12.6	TbREL1 confirm=15.4
C#CCOCCOCCOCCNc1nc(N2CCN(C(=O)[C@H]([C@@H](C)CC)n3cc([C@@H](N)CC(C)C)nn3)CC2)nc(N2CCN(C(=O)[C@H]([C@@H](C)CC)n3cc([C@@H](N)CC(C)C)nn3)CC2)n1	11	TbREL1 confirm=0
COc1ccccc1CNC(=O)NNC(=O)CCn1nc(C)c([N+](=O)[O-])c1C	0
COC(=O)[C@]12C[C@H](CC(=O)NCc3cccc4ccccc34)C(=O)N(Cc3ccco3)C1=C[C@H](COCc1ccccc1)O[C@@H]2C	0
COc1cc(C(=O)N2CCN(c3ccccc3O)CC2)ccc1OCC(=O)N1CCOCC1	0
CCOC(=O)[C@]12CCCC=C1N(Cc1ccc(OC)cc1)C(=O)[C@@H]2CC(=O)NCCCN1CCCC1=O	0
CC(C)c1ccc(NC(=O)Nc2nc(C(N)CCc3ccccc3)cs2)cc1 (stereo unspecified)	0
C=CCc1ccc(OCCCNCc2ccccc2)c(OC)c1	11.8	TbREL1 confirm=0
O=C(NCCc1ccccc1)OCc1cn(Cc2cccc(F)c2F)nn1	0
O=C(NN=Cc1ccc(O)cc1)c1cc(-c2ccc(Cl)cc2)n[nH]1	0
Fc1ccc(C2=Nn3c(nnc3C3CCCCC3)SC2)cc1	0

Screening results: PubChem, The Scripps Research Institute Molecular Screening Center
